Laboratory results taken from PubChem BioAssay.
Results with a measured potency or affinity are listed apart. Activity calls are given as the source filed them.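 Rule for the calls: active = fitted dose curve reaches 40% lysis signal rise at or below the highest valid concentration tested for that sample; inconclusive = flat fit between 30% and 70%, or poor curve fit; inactive = signal falls, stays flat within 30%, or no crossing.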

experiment: C. neoformans lysis by adenylate kinase leakage – AK release luminescence, cherry-picks, dose response (AID 687000); settings: 4 h, 100% = twice the neutral-control signal; series mostly up to 15 µM;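 note: luminescent detection of adenylate kinase leaking from lysed yeast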

outcome, inactive:
O=C(Nc1ccc(F)cc1)N1C[C@@H]2[C@H](c3ccccc31)[C@H](CO)N2Cc1cocn1
C[C@@H]1CN([C@H](C)CO)C(=O)c2cc(NS(=O)(=O)c3ccc(Cl)cc3)ccc2O[C@H]1CN(C)S(=O)(=O)c1ccc(F)cc1
COc1ccccc1-c1cnc2c(c1)C(=O)N([C@H](C)CO)C[C@@H](C)[C@H](CN(C)Cc1cncnc1)O2
CNC[C@H]1Oc2c(NS(=O)(=O)c3cccs3)cccc2C(=O)N([C@H](C)CO)C[C@@H]1C
Cc1noc(C)c1S(=O)(=O)N(C)C[C@@H]1Oc2c(NC(=O)c3cnccn3)cccc2C(=O)N([C@@H](C)CO)C[C@@H]1C
CN1C(=O)c2cc(NS(C)(=O)=O)ccc2OC[C@@H]2O[C@@H](CC(=O)O)CC[C@@H]21
CNC(=O)C[C@H]1CC[C@H]2[C@H](COc3ccc(NC(=O)c4cc(C)on4)cc3C(=O)N2C)O1
C[C@@H]1CCCCO[C@@H](CN(C)S(=O)(=O)c2ccc(F)cc2)[C@@H](C)CN([C@@H](C)CO)C(=O)c2cc(NS(=O)(=O)c3ccc(F)cc3)ccc2O1
COc1cccc(C2CC(c3cccs3)=NN2C(=O)c2ccco2)c1O (configuration not stated)
COCCNC(=O)C[C@@H]1CC[C@@H]2[C@H](COC[C@@H](O)CN2S(=O)(=O)c2ccccc2C)O1
O=C(C[C@H]1C[C@@H]2c3cc(NC(=O)CC4CC4)ccc3O[C@@H]2[C@@H](CO)O1)NCc1cccc(F)c1
O=C(C[C@@H]1C[C@@H]2c3cc(NC(=O)Nc4ccc(F)cc4)ccc3O[C@@H]2[C@@H](CO)O1)NCC1CC1
